PubChem BioAssay (NCI)
Compounds without any hit were thinned out: in the full panel of roughly 83,000, 20% have a hit.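 Results are percent growth after 48 hours of single-concentration exposure. 100 means growth as in untreated cells, lower positive values show inhibition; negative values down to -100 show cell death.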 Values without a mark were called inactive. Calls of active or inactive are those of the source. Rule for the calls: active = growth percent below 10; inactive = the rest.

What was measured:
Experiment in all cases: NCI-60 one-dose screen, 48 h (100 = growth as untreated, 0 = no growth, -100 = all killed)
[1] = system: RPMI-8226 leukemia; conditions: 10 µM unless noted
[2] = system: OVCAR-8 ovarian; conditions: 10 µM unless noted
[3] = system: OVCAR-5 ovarian; conditions: 10 µM unless noted
[4] = system: OVCAR-4 ovarian; conditions: 10 µM unless noted
[5] = system: SK-OV-3 ovarian; conditions: 10 µM unless noted
[6] = system: IGROV1 ovarian; conditions: 10 µM unless noted
[7] = system: OVCAR-3 ovarian; conditions: 10 µM unless noted
[8] = system: HS 578T breast; conditions: 10 µM unless noted
[9] = system: NCI/ADR-RES ovarian; conditions: 10 µM unless noted
[10] = system: T-47D breast; conditions: 10 µM unless noted
[11] = system: BT-549 breast; conditions: 10 µM unless noted
[12] = system: MDA-MB-435 melanoma; conditions: 10 µM unless noted
[13] = system: SW-620 colon; conditions: 10 µM unless noted
[14] = system: MCF7 breast; conditions: 10 µM
[15] = system: HCT-116 colon; conditions: 10 µM unless noted
[16] = system: HCC-2998 colon; conditions: 10 µM unless noted
[17] = system: KM12 colon; conditions: 10 µM unless noted

SMILES	growth [1]	growth [2]	growth [3]	growth [4]	growth [5]	growth [6]	growth [7]	growth [8]	growth [9]	growth [10]	growth [11]	growth [12]	growth [13]	growth [14]	growth [15]	growth [16]	growth [17]
O=C1c2ccc3c4c(ccc(c24)C(=O)N1CCCCO)C(=O)N(CCCCO)C3=O	16.8%	75.4%	106%	42.4%	85.1%	86.2%	32.9%	78.2%	82.2%	87.3%	63.5%	3.2% (active)	10.6%	28.2%	28.4%	97.2%	95.3%
COc1ccc(OC)c(N(CCN2C(=O)c3ccccc3C2=O)C(=O)CCl)c1	32.9%	65.6%	65.9%	-49.5% (active)	91.3%	-73.4% (active)	14.6%	52.6%	49.2%	95.4%	92.4%	81.5%	96.4%	78.8%	89%	111%	-11.3% (active)
CC/C(=C(\CC)c1ccc(OCC[N+](C)(C)C)cc1)c1ccc(OC)cc1	31.1%	53%	102%	68.5%	86.9%	68.8%	51.3%	72.3%	107%	59%	74.5%	86%	68.5%	89%	48.9%	47.9%	51.3%
O=C(Nc1ccc(N2CCNCC2)cn1)c1[nH]ncc1Nc1ncnc2sccc12	1.87% (active)	-33.5% (active)	67%	21.3%	70.4%	78.1%	33.2%	69.9%	91%	-4.16% (active)	93.4%	-86.1% (active)	-89.2% (active)	20.1%	-68.2% (active)	52.6%	57.3%
COc1cc2c(cc1OC)C(=O)C(CC1CCN(C(=O)Nc3ccc(C)cc3)CC1)C2 (stereo unspecified)	111%	106%	86.9%	89.8%	98.5%	96.1%	100%	82.1%	99.6%	89.1%	96.6%	97.7%	94.6%	90.4%	97.4%	116%	94.3%
CN1C(=O)N(C)C2(c3ccccc3)OC(=S)NC12c1ccccc1 (stereo unspecified)	109%	100%	99.6%	96.1%	92%	103%	97.4%	108%	108%	95.4%	94.1%	103%	111%	91.8%	94.8%	106%	91.9%
COc1ccc(-c2nsc3c2NC(=O)CC3c2cccc(OC)c2)cc1 (stereo unspecified)	12.1%	45.9%	52.9%	39.9%	14.2%	45.5%	-18.6% (active)	28.5%	32.4%	35.2%	39.6%	-30.6% (active)	27.2%	18.3%	29%	57.4%	36.2%
CC1(C)CC2(C)OC2C2(C1)N=NC(=Nc1ccccc1)O2 (stereo unspecified)	4.43% (active)	77.8%	94.3%	60.9%	117%	89.6%	10.3%	103%	92.7%	63.9%	-19.1% (active)	59.5%	23%	23.9%	20%	102%	87.7%
COc1ccc(-c2nc(-c3ccccc3)c(-c3ccccc3)[nH]2)cc1OC1CCCCC1	58.9%	86.7%	96.6%	74.2%	98.9%	102%	72.6%	91.2%	87.7%	82.6%	118%	84.8%	88.8%	73.6%	88.4%	90.8%	89.3%
OC(c1ccccc1)c1nnc(SCc2ccccc2)n1Cc1ccccc1 (stereo unspecified)	72.5%	98.8%	92.8%	81.6%	90%	93.7%	103%	94%	92.8%	85.2%	88.4%	97.8%	105%	92.9%	92.2%	111%	108%
COc1ccc(Cn2cc(Cn3cc(C=C4C(=O)NC(=O)NC4=O)c4ccccc43)nn2)cc1	83.8%	87.6%	71.7%	82.4%	75.3%	94.3%	88.9%	82.6%	84.1%	64.3%	99.5%	90.8%	85.9%	75.8%	80.1%	109%	93%
O=C(NN1C(=O)CSC1c1ccc(Cl)cc1)c1[nH]c2ccc(F)cc2c1-c1ccccc1 (stereo unspecified)	25%	35.2%	72%	47.4%	87.2%	36.8%	47.9%	94.6%	43.3%	52.1%	50.9%	44.9%	77.8%	14.6%	31.6%	6.69% (active)	44.8%
CCCCCCC(O)(c1ccc(F)cc1)C(CN1CCOCC1)c1ccccc1 (stereo unspecified)	16.9%	33.5%	69.8%	31.7%	76.7%	44%	2.28% (active)	51.6%	17.2%	14.3%	61.9%	35.8%	26.3%	20.4%	18.5%	23.3%	29%
O=C(Nc1ccc(C23CC4CC(CC(c5ccccc5)(C4)C2)C3)cc1)c1cccs1	41.1%	57.5%	100%	58%	99.3%	92.8%	71.1%	92.7%	58%	49.2%	68.9%	44.9%	82%	67.3%	60.4%	74.8%	64.8%
COc1cc(C(C)n2cc(-c3ccccc3)nn2)ccc1OC1CCCC1 (stereo unspecified)	36.1%	65.6%	93.1%	54.9%	75.8%	70.9%	61.5%	94%	45%	51.5%	69.1%	65.4%	74.7%	48.1%	52.3%	70.4%	71.8%
c1ccc(CNc2nc(Nc3ccccc3)nc3ccccc23)cc1	45.4%	34.9%	72.8%	36.8%	3.4% (active)	63.2%	39.6%	44.4%	62.3%	77.4%	89.2%	11.7%	56.1%	56.9%	58.2%	37.2%	71.8%
O=C1C(Cl)=C(NCc2ccco2)C(=O)c2ccccc21	38.9%	93.7%	116%	85.4%	115%	57.6%	84.6%	89.6%	84.6%	69.1%	103%	-38.4% (active)	99.7%	22%	80.5%	97.9%	62.6%
COC(=O)C1=Nc2ccc(F)cc2/C1=C/c1sc(=S)[nH]c1O	-9.01% (active)	13.3%	43.6%	58.2%	28.5%	14.4%	-1.67% (active)	23.1%	7.28% (active)	61.2%	-3.33% (active)	-20.9% (active)	22.6%	12.5%	6.89% (active)	25%	10.3%
